Measured values: the supplement of paper PMC10849652
The full data set covers some 7,900 targets. This sample favours those with a hit. About 0.6% of all pairs of compound and target were hits.

What follows are targets tested with C1CCN(C1)C(=O)NC2=CC=CC(=C2)NC3=NC=C(C(=N3)NCCC4=CN=CN4)Br (assay: log2 fold change, soluble protein after heating vs DMSO (PISA); higher = thermal stabilisation; K562 cells, 10 uM, 30 min; active = over 0.2 and 3.5 SD of the protein, either way, in both replicates (recomputed)).
In short: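 Thermal stability values are relative to control samples and come from duplicates. They are expressed as log2 fold changes. For measurement, K562 cells (2×10^6 cells/mL) received 10 μM compound for 30 min, and aliquots were heated for 3 min over 48°C-58°C, pooled, and extracted at 4°C in PBS with 0.5% NP-40. Soluble protein, the supernatant after 21,000xg for 90 min, was quantified by TMTpro 16plex LC-MS/MS with equalised channel sums.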

UniProt Q8TCG2, sequence (Q8TCG2 whole entry, looked up): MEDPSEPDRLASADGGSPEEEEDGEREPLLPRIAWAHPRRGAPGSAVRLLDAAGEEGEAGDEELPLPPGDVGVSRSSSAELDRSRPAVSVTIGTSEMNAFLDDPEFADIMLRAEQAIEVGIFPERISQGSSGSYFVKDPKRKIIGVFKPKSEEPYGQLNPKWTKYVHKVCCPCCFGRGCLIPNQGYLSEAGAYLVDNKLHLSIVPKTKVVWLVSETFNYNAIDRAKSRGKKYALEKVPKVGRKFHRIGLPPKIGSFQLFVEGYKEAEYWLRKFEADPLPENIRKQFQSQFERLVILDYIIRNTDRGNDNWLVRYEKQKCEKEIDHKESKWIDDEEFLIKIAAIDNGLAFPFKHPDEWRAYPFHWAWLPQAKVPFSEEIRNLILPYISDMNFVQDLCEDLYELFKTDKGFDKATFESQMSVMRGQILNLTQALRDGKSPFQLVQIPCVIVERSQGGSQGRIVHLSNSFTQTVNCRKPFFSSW
UniProt P41247, sequence (P41247 whole entry, looked up): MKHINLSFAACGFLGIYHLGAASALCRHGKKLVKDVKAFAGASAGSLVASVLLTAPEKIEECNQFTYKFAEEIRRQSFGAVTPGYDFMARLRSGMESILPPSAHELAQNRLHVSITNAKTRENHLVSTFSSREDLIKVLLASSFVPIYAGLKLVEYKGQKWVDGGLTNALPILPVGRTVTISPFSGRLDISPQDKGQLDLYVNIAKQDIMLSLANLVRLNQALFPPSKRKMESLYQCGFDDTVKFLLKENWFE
UniProt Q14671, sequence (Q14671 whole entry, looked up): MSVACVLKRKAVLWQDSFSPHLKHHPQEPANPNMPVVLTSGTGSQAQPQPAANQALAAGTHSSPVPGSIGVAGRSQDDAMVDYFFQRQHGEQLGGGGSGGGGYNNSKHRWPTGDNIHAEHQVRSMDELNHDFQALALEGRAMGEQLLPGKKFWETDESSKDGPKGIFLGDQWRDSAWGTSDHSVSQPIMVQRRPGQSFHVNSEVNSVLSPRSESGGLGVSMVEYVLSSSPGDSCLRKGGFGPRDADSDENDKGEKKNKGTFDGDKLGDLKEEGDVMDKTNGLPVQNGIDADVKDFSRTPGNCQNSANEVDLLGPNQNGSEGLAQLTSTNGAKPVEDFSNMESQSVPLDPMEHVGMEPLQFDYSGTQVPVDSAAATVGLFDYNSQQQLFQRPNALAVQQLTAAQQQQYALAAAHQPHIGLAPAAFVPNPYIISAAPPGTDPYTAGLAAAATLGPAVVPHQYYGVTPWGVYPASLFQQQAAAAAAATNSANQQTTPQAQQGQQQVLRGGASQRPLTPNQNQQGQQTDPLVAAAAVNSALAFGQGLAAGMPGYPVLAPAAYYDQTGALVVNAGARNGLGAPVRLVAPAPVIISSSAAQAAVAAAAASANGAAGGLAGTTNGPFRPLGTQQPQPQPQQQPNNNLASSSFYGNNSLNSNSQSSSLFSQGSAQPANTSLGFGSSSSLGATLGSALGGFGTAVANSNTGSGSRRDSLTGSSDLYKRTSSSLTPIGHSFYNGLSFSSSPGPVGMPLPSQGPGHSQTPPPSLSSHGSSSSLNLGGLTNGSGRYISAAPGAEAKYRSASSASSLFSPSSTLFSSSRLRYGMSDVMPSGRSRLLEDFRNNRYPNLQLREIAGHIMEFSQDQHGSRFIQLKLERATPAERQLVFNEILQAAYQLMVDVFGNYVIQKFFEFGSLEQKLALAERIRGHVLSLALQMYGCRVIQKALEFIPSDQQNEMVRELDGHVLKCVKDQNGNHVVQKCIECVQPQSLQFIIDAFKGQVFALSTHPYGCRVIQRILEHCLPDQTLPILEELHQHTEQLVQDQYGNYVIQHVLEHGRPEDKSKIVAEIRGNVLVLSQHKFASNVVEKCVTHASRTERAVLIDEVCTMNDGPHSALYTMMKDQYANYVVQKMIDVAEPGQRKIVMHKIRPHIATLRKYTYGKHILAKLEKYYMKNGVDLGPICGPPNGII
UniProt Q5JVF3, sequence (Q5JVF3 whole entry, looked up): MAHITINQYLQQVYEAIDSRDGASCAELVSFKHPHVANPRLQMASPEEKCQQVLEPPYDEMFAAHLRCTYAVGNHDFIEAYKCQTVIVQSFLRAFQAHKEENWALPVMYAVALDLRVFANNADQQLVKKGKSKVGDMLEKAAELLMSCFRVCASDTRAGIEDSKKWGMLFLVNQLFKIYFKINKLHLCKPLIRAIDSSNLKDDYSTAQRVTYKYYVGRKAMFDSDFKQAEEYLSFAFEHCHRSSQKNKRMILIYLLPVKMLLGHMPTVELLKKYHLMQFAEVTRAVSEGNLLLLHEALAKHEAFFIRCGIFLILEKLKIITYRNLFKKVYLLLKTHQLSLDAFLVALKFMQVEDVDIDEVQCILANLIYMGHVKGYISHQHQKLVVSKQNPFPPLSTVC
UniProt Q96RV3, sequence (Q96RV3 whole entry, looked up): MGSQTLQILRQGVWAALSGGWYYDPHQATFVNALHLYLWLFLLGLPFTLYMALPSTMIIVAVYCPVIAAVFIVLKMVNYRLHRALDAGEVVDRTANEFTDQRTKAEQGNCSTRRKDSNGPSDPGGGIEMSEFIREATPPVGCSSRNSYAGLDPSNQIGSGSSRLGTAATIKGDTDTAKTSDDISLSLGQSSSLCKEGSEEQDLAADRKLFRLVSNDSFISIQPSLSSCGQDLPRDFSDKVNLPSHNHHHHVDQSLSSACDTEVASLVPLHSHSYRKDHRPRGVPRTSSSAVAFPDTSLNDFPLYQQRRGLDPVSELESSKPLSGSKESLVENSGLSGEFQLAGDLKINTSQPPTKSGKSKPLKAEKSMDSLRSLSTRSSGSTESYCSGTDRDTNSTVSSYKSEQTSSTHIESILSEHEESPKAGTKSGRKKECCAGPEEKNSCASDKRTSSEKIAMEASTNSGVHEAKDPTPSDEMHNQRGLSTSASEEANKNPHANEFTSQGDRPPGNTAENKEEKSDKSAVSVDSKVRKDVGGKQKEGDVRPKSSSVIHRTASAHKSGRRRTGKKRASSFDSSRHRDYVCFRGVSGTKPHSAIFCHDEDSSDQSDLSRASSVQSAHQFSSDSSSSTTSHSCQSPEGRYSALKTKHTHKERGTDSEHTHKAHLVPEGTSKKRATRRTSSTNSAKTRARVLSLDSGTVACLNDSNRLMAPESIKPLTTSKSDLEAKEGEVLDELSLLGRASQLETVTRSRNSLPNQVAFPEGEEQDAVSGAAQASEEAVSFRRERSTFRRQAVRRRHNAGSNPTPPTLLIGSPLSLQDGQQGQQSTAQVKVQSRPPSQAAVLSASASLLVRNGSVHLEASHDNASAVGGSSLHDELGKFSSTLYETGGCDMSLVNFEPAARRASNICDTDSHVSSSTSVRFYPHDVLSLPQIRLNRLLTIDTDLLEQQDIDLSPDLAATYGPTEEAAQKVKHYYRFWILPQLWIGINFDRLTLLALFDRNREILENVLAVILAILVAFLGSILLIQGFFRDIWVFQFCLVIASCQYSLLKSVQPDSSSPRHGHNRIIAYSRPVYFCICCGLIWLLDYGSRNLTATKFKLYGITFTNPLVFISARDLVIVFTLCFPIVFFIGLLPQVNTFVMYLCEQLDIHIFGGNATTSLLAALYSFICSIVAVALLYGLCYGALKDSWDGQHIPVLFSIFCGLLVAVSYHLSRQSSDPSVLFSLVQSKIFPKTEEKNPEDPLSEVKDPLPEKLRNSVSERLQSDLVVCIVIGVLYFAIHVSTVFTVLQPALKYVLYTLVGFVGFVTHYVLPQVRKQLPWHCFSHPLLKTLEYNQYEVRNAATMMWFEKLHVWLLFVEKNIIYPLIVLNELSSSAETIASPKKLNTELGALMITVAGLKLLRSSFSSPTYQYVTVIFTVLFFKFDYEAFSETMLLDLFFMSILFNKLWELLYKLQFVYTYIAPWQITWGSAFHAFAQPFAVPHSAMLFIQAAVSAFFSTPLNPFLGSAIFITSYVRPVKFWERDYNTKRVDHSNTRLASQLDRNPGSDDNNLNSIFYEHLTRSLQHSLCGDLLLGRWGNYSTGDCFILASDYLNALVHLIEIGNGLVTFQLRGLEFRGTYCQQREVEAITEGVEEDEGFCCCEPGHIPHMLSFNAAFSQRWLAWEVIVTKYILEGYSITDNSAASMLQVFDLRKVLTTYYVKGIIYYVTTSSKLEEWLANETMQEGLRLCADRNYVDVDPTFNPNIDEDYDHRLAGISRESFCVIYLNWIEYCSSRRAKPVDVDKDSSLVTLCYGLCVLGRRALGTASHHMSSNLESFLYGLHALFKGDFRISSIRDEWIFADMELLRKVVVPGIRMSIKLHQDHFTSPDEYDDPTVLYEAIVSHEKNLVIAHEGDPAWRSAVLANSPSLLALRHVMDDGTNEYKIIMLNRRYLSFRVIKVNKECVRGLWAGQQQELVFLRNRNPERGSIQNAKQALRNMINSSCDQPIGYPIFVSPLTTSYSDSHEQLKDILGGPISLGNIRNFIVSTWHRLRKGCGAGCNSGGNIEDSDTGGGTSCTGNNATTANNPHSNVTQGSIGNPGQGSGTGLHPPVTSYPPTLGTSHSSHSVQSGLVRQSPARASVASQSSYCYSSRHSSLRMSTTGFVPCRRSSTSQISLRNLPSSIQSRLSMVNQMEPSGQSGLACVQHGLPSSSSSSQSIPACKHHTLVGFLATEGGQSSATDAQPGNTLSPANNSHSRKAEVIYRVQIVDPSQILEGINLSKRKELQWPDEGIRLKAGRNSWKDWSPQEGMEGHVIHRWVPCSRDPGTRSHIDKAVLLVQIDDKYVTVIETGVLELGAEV
UniProt P07205, sequence (P07205 whole entry, looked up): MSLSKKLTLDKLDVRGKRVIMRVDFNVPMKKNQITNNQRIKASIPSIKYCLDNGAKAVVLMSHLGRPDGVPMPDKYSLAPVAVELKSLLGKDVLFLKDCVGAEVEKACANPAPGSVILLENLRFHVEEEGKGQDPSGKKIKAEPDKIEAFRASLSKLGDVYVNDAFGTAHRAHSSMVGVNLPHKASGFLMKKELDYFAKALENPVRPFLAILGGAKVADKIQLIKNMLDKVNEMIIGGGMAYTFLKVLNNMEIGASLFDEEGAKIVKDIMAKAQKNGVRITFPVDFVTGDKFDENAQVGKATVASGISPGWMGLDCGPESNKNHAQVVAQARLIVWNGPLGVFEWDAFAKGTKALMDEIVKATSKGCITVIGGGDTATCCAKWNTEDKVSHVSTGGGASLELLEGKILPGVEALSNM

log2 fold change, inactive:
PPP1R12C (UniProt Q9BZL4) -0.05
PSMD8 (UniProt K7ERW6) 0.052
PI4K2B (UniProt Q8TCG2) 0.048
POLB (UniProt P06746) -0.118
PUM1 (UniProt Q14671) -0.045
PTK2B (UniProt Q14289) 0.025
PCID2 (UniProt Q5JVF3) -0.086
PSMC3 (UniProt E9PLG2) 0.27
POGZ (UniProt Q7Z3K3) 0.026
PCNX1 (UniProt Q96RV3) -0.019
PSMA3 (UniProt H0YJ03) -0.027
PIAS4 (UniProt Q8N2W9) 0.129
PKM isoform 2 (UniProt P14618) -0.047
PGK2 (UniProt P07205) 0.034
PNPLA4 (UniProt P41247) 0.108
PEX5 isoform 4 (UniProt P50542) 0.097
PRR14L (UniProt Q5THK1) 0.166
PUF60 isoform 2 (UniProt Q9UHX1) -0.148
